Bioassay records as filed in PubChem BioAssay.
Only some compounds are listed: those with a hit (about 3.1% of all), similar ones and a draw of the others.
ALOX15B inhib: 15-hLO-2 (ALOX15B) enzyme inhibition; AID 881; actives 0.56% (n = 110,000); purified 15hLO-2, xylenol orange hydroperoxide absorbance; O15296; Potency, µM (highest dose often 57.1 µM), usual class: inhibitors; also: nearly all actives have a fitted effect of over 60% in size
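Screening format was qHTS against 50 nM purified 15hLO-2 in Hepes pH 7.5 with detergent. Activity follows hydroperoxide formation from 45 uM arachidonic acid, measured as 573:405 nm absorbance ratio of the ferric-xylenol orange complex.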
PNC inhibitor: blocks assembly of the perinucleolar compartment | PC3M PTB-GFP, PNC prevalence imaging, 16 h; hits give low values | activity change (PNC), negative = inhibition, % at 10 µM | actives 3.1% (n = 140,000);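 active = readout at or below -70, meaning at least 70% loss of cells showing the perinucleolar compartment, a nuclear body marking cancer cells; inconclusive = readout between -30 and a set limit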
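Read-out is percentage of cells bearing a perinucleolar compartment, from automated 20x imaging of fixed, Hoechst-stained PC3M PTB-GFP cells. Cells were seeded 4 h, then exposed 16 h to compound (23 nl of library stock) in duplicate plates.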
12-hLO inh: 12-hLO (ALOX12) enzyme inhibition | purified 12-hLO, xylenol orange hydroperoxide absorbance | Potency, µM (highest dose often 57.1 µM), hits mostly inhibitors | actives 0.12% (n = 150,000); also: nearly all actives have a fitted effect of over 55% in size
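Hydroperoxide output read as Fe(III)-xylenol orange absorbance, 573-to-405 nm ratio, after 30 min reaction with 40 uM arachidonic acid. Enzyme: 150 nM purified human 12hLO, 15 min compound preincubation; 25 mM Hepes pH 7.0, room temperature.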
Of the large screens only hits and unclear results are named; the others gave an inactive call. Unless noted, calls follow the shape of the dose curve; as a rule, active = well fitted curve in the direction sought with a large enough effect; inconclusive = small, poorly fitted or top-dose-only effect, or another doubt; inactive = no such curve, though single readings can be large; an effect the other way counts as inactive or inconclusive.

COc1cc(CC2C(=O)N(C)C(=O)N(C)C2=O)ccc1OCc1ccccc1	PNC inhibitor inconclusive
N#CC(C#N)=Cc1ccc(O)c(O)c1	ALOX15B inhib 12.6µM, 12-hLO inh inconclusive (no result: PNC inhibitor)
CCCCn1c(O)c(C(CC)=NCCN2CCCCC2)c(=O)[nH]c1=O	PNC inhibitor -88.7
COc1cc2c(cc1OC)-c1c(OC)c(OC)c(OC)c3ccnc(c13)C2=O	PNC inhibitor -101.5 (no result: ALOX15B inhib)
CCOC(=O)CBr	none (no result: PNC inhibitor)
N#CC(C#N)=NNc1cccc(Cl)c1	ALOX15B inhib inconclusive (no result: PNC inhibitor)
COc1ccc(CCNCc2ccncc2)cc1OC	none
NCCSC(c1ccccc1)c1ccccc1	none (no result: PNC inhibitor)
C[C@]12Cc3cn4c(nc3C=C1CC[C@H]1[C@@H]2CC[C@@]2(C)[C@H]1CC[C@@]2(O)C#N)nc1ccccc14	none (no result: PNC inhibitor)
COc1cc(C=C(C#N)C#N)cc(O)c1O	ALOX15B inhib inconclusive (no result: PNC inhibitor)
O=C(O)Cc1ccc([N+](=O)[O-])cc1[N+](=O)[O-]	none (no result: PNC inhibitor)
Cc1cc(CN(C)C)c(OC(=O)N(C)C)cc1C	PNC inhibitor -121.8
c1ccc2cc3c(cc2c1)-c1cccc2cccc-3c12	none (no result: PNC inhibitor)
CC(=O)[O-].CC(=O)[O-].CC(=O)[O-].[Cr+3]	none (no result: PNC inhibitor)
CCN=C=NCCCN(C)C	none (no result: PNC inhibitor)
COc1ccc2c(c1)[C@]13CCCC[C@@H]1[C@H](C2)NCC3	none (no result: PNC inhibitor)
COc1cc2c3cc1Oc1c(OC)c(OC)cc4c1[C@@H](Cc1ccc(O)c(c1)Oc1ccc(cc1)C[C@@H]3N(C)CC2)N(C)CC4	none (no result: PNC inhibitor)
CCCCn1c(O)c(C(CC)=Nc2cccc(C(=O)O)c2)c(=O)[nH]c1=O	PNC inhibitor -90.1
COc1ccc(CCN(C)Cc2ccncc2)cc1OC	PNC inhibitor -91.5
O=[As](O)(O)c1ccc2nc3cc([As](=O)(O)O)ccc3nc2c1	none (no result: PNC inhibitor)
CC1CCCN(C(=O)c2ccc(N3CC4CC(C3)c3cccc(=O)n3C4)c([N+](=O)[O-])c2)C1 (stereo unspecified)	PNC inhibitor -116.4 (no result: ALOX15B inhib)
O=C1CN(C(=O)CN2CCCCC2)C(c2ccccc2)c2cc(Br)ccc2N1 (stereo unspecified)	PNC inhibitor -91.8
O=C(O)[C@@H](Br)[C@H](Br)C(=O)O	none (no result: PNC inhibitor)
CCC(=NCCO)c1c(O)n(C2CCCCC2)c(=O)[nH]c1=O	none
C=CC(N)=O	none (no result: PNC inhibitor)
CC1CCN(C(=O)c2ccc(N3CC4CC(C3)c3cccc(=O)n3C4)c([N+](=O)[O-])c2)CC1 (stereo unspecified)	none (no result: ALOX15B inhib)
C=CCc1cc(C=C2C(=O)N(C)C(=O)N(C)C2=O)cc(OCC)c1OCc1ccccc1	PNC inhibitor -113.8 (no result: ALOX15B inhib)
COc1ccc(OC(=O)N(C)C)c(CN(C)C)c1	none
CCOC(=O)c1ccccc1C(=O)OCC	none (no result: PNC inhibitor)
O=C(O)[C@H]1[C@H](C(=O)O)[C@H]2CC[C@@H]1O2	none (no result: PNC inhibitor)
CCCCn1c(O)c(C(CC)=NCCc2ccccc2)c(=O)[nH]c1=O	none
CCOC(=O)c1ccc(NC(=O)C2C3C=CC(O3)C2C(=O)O)cc1 (stereo unspecified)	PNC inhibitor -91.0
O=C(O)[C@@H](O)[C@@H](O)[C@@H]1[O][Sb][O][C@@H]1CO	none (no result: PNC inhibitor)
Cc1cccc(C)c1N	none (no result: PNC inhibitor)
CCCCn1c(O)c(C(CC)=NCCN2CCOCC2)c(=O)[nH]c1=O	none
C[C@@]12CC[C@H]3[C@H](CCC4=CC(=O)CC[C@H]43)[C@H]1CC[C@H]2OC1(O)C(=O)c2ccccc2C1=O	ALOX15B inhib inconclusive (no result: PNC inhibitor)
C[N+]1(C)CCO[C@@](O)(c2ccc(-c3ccc([C@]4(O)C[N+](C)(C)CCO4)cc3)cc2)C1	none (no result: PNC inhibitor)
CCC(=NCc1ccc2c(c1)OCO2)c1c(O)n(C2CCCCC2)c(=O)[nH]c1=O	PNC inhibitor -83.2
N[C@@H](Cc1c[nH]c2cc([N+](=O)[O-])ccc12)C(=O)O	none (no result: PNC inhibitor)
CCC(=O)N1CC(=O)Nc2ccc(F)cc2C1c1ccccc1 (stereo unspecified)	PNC inhibitor inconclusive
C[N+]1(C)CCc2cc3c(cc2[C@@H]1[C@@H]1OC(=O)c2c1ccc1c2OCO1)OCO3	none (no result: PNC inhibitor)
CCCN1CCc2cc(O)cc3c2[C@H]1Cc1ccc(O)c(O)c1-3	none (no result: PNC inhibitor)
N#CC(C#N)=NNc1ccc(OC(F)(F)F)cc1	ALOX15B inhib 15.8µM (no result: PNC inhibitor)
CCn1cnc2c(Nc3cccc(Cl)c3)nc(N[C@@H]3CCCC[C@H]3N)nc21	none (no result: PNC inhibitor)
ClC1=C(Cl)C2(Cl)C3C(Cl)C(Cl)CC3C1(Cl)C2(Cl)Cl (stereo unspecified)	none (no result: PNC inhibitor)
Cn1c(=O)c2[nH]cnc2n(C)c1=O.[CH2-][C@H](Cc1cccc2cc(C(=O)O)c(=O)oc12)OC.[Hg].[OH-]	none (no result: PNC inhibitor)
C=CCN1CCc2cccc3c2[C@@H]1Cc1ccc(O)c(O)c1-3	ALOX15B inhib 6.31µM (no result: PNC inhibitor)
COc1cc2c3cc1Oc1cc(ccc1O)C[C@@H]1c4c(cc(OC)c(O)c4Oc4ccc(cc4)C[C@H]3N(C)CC2)CCN1C	PNC inhibitor -97.1 (no result: ALOX15B inhib)
